Compounds without any hit were thinned out: in the full panel of roughly 83,000, 20% have a hit.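 Negative percent growth values reflect cell death: -40 means 40% of the cells present at the start died, and -100 means all died.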 Unmarked numbers belong to inactive results. Active and inactive are the calls of the source.

The test deals with COLO 205 colon. The test can be described thus: NCI-60 one-dose screen, 48 h (100 = growth as untreated, 0 = no growth, -100 = all killed). As to conditions: 10 µM unless noted. On the procedure:
Cells are grown in 96 well plates and exposed to the test compound for 48 hours. Compounds are tested at a single concentration, which is 10^-5 M for most compounds. The reported endpoint is percent growth (GI% or GIPRCNT), where numbers from 0 - 100% represent growth inhibition, and numbers from -100% - 0 represent cell death. For example, a value of 40 represents 60% growth inhibition. A value of 0 means no net growth occurred over the course of the experiment. A value of -40 indicates 40% of cells at the beginning of the experiment died by the end of the experiment. A value of -100 means all cells are dead at the end of the experiment.
NCI-60 Human Tumor Cell Lines Screen was performed using the standard one-dose NCI protocol, which is described in more detail at https://dtp.cancer.gov/discovery_development/nci-60/default.htm.
Compounds with GIPRCNT values below 10 were considered active. Activity score was based on GIPRCNT using the following formula: […]
Score is 0 for GIPRCNT values of 100 or above, 50 for GIPRCNT values of 0, and 100 for GIPRCNT values of -100.
As to `COc1ccc(-n2c(C)nc3c(c(C)nn3-c3ccccc3)c2=O)cc1`, the growth is -45.6% (active). With `CC(=O)Nc1ccc2c(c1)c(NC(C)=O)nn2C(=O)Nc1ccc(Cc2ccccc2)cc1` the figure was 102%; with `O=C1CC(c2nc3ccccc3[nH]2)CN1C1CCCCC1` (stereo not given), 102%. As for `Cc1nn(-c2nc3ccccc3[nH]2)c2c1C(c1ccc3c(c1)OCO3)CC(=O)N2` (stereo not given), the figure is 83.1%; as for `O=C1C(=O)N(CCCCn2cc(CO)nn2)c2ccccc21`, 111%. For `O=c1c2cccc3c(Nc4c(F)cccc4F)ccc(c32)c2nc3ccccc3n12`, the growth was 84.9%.

With `Nc1cc2ccncc2c2ccccc12`, the growth is 61.6%. As for `CN1CCN(Cc2ccc(NC(=O)c3cncc(C#Cc4cncc5nccnc45)c3)cc2C(F)(F)F)CC1`, the figure is 2.52% (active).

With `COCCOC(=O)C1=C(C)NC(=S)NC1c1ccc2c(c1)OCO2` (stereo not given), the growth is 117%. With `O=C(/C=C/c1cccc(Br)c1)c1ccccc1` the figure was 99.7%; with `S=c1[nH]nc(CSc2ncnc3c2c(-c2ccccc2)cn3-c2ccc(Cl)cc2)o1`, 99.1%; with `COc1ccc(CCN2CC=Cn3c2nc2ccccc2c3=O)cc1`, -43.2% (active). For `CS(=O)(=O)c1c(Nc2ccccc2)n[nH]c1N`, the growth is 105%. Consider `COc1cc(-c2cc(-c3nc4ccc(Cl)cc4[nH]3)[nH]n2)cc(OC)c1OC`, for which the growth was 60.5%. As for `CC(C)Oc1nc2c(c(=O)n(C)c(=O)n2C)n1C`, the figure is 102%. Turning to `COc1ccc(/C(=C/c2ccc3ccccc3c2)c2nn[nH]n2)cc1OC`, the growth was -2.4% (active). As for `CC/C(Cc1ccccc1)=C(\c1ccc(OCCN2CCCC2)cc1)c1ccc(OC(C)=O)cc1`, the figure is 7.7% (active). Regarding `Clc1cccc(Nc2nc(Nc3cnc4ccccc4c3)c3[nH]cnc3n2)c1`, the growth is 79.8%. As for `COc1ccc(/C=C2\N=C3SC=C(N)N3C2=O)cc1`, the figure is 12.5%; as for `O=C(/C=C/c1ccc(Cl)cc1)c1ccc(O)c(CN2CCN(c3cc4c(cc3F)c(=O)c(C(=O)O)cn4C3CC3)CC2)c1`, 136%; as for `CCCCCCCCCCCCCCCCCCNC(=O)[C@H]1CSC(c2ccc(F)c(OC)c2)N1` (stereo not given in full), 20.1%. Turning to `O=C(Nc1ccc(Oc2ccc(F)cc2)c(Cl)c1)c1cccnc1`, the growth was 120%.

On to `COc1cccc(-c2nc3sccn3c2-c2ccnc(NCCCNS(=O)(=O)c3ccccc3)c2)c1`, for which the growth is 37.7%.

In the case of `COc1ccccc1-c1ccc2c(N)c(C(=O)c3ccc4c(c3)OCO4)sc2n1`, the growth was 89.1%.

For the compound `O=C(O)c1cccc2c1-c1ccccc1C2=O`, the growth was 99.8%.

Take `O=c1c2cccc3c(Nc4ccccn4)ccc(c32)c2nc3ccccc3n12`: the growth was 71%. As for `C=CC[N+]1(CC)CCN=C1CCCCCCCCCCCCCCCCC` (stereo not given), the figure is -100% (active); as for `CC[C@H](Nc1cc(C)nc(N)n1)c1nc2cccc(NCc3ccc(C(=O)NO)cc3)c2c(=O)n1-c1ccccc1`, -51.8% (active); as for `COc1cc(NC(N)=NCC(C)(C)COc2ccc(C(F)(F)F)cc2)cnc1C#N`, 59.9%. With `CC1CN(C(C)C)C(=S)N(c2ccccc2)C1=O` (stereo not given) the figure was 157%; with `C=CC[N+]1(CCO)CCN=C1CCCCCCCCCCCCC` (stereo not given), -91.4% (active).

Turning to `C=C1CC[C@@H]2[C@](C)(COC(C)=O)[C@H](OC(C)=O)CC[C@@]2(C)[C@@H]1CC(Nc1ccc(S(=O)(=O)Nc2nc(C)cc(C)n2)cc1)C1=CCOC1=O` (stereo not given in full), the growth is 77%. For the compound `C#Cc1nc(Nc2cc(C)[nH]n2)c2ccccc2n1`, the growth is -56.6% (active). Consider `CCOC(=O)N1CCN(c2nc(Nc3cc(C)[nH]n3)c3ccccc3n2)CC1`, for which the growth was 14%. As for `CCCCCC(=O)Oc1ccc(/C(=C(\C)c2ccccc2)c2ccc(OCCN(CC)CC)cc2)cc1`, the figure is 15%. As for `CC/C(=C(\c1ccccc1)c1ccc(OCCNC)cc1)c1ccccc1`, the figure is -85.5% (active). Consider `CCOC(=O)c1c2c(n3ccc(NC(=O)CCN(CC)CC)cc13)C(=O)c1ncccc1C2=O`, for which the growth was 54.1%. `C=C1CC[C@@H]2[C@](C)(COC(C)=O)[C@H](OC(C)=O)CC[C@@]2(C)[C@@H]1CC(Nc1ccc(S(=O)(=O)Nc2ccc(Cl)nn2)cc1)C1=CCOC1=O` (stereo not given in full): the growth was 18%. With `O=[N+]([O-])c1cccc(-c2nc3sccn3c2-c2ccnc(NCCCNS(=O)(=O)c3ccc(F)cc3)n2)c1` the figure was 4.52% (active); with `COc1cc(C2CC(=O)Nc3c2cnn3Cc2ccco2)cc2c1OCCO2` (stereo not given), 81.2%.
